# ssDAF-12 act: activates DAF-12 receptor from parasite S. stercoralis | actives 1% (n = 370,000) | HEK293 ssDAF-12/GRIP1 lit1-tk-luc reporter, luminescence; % of 3 µM dafachronic acid response | activation, % at 6.8 µM;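 active means activation above the mean over all tested compounds plus 3 SD, cut at about 0.9% in these data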;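 further: 0% = DMSO-only wells and 100% = 3 µM delta7-dafachronic acid wells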
# hcDAF12 agonist: H. contortus DAF-12 activation, primary screen | HEK293 hcDAF-12 lit1-tk-luc reporter, luminescence; 0% DMSO, 100% Δ7-dafachronic acid | activation, % at 6.8 µM | actives 1.4% (n = 370,000) | AID 652067;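 active means activation above the mean of all tested compounds plus 3 SD, cut at about 5.5% in these data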;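 further: 100% = response to 3 µM Δ7-dafachronic acid high control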
# hgDAF12 agonist: hgDAF-12 agonism, primary luciferase screen; HEK293 GAL4-hgDAF12 UAS-luciferase reporter, agonist luminescence; normalized to butyrate control; activation, % at 6.8 µM; actives 1.8% (n = 370,000);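 active means activation above a cutoff set at the mean of all screened compounds plus 3 SD, cut at about 10% in these data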;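 further: 0% = DMSO wells and 100% = sodium butyrate wells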
# Wnt act: activators of Wnt/beta-catenin signaling; Wnt/beta-catenin reporter cell assay, activator, plate reader; activation, % at 9.35 µM; actives 1.2% (n = 300,000); in the data active means activation above about 30%, passing the limit was not always enough;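 further: 0% = neutral control wells and 100% = positive control wells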
# esBAF inh: inhibitors of esBAF chromatin remodeling in mouse ES cells. Bmi1-luciferase knock-in reporter, 24 h; 100% = twice the neutral-well signal. reporter increase, % at 12.5 µM. actives 2% (n = 350,000). AID 602393; in the data active means activation above about 40%;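 further: 0% = median of the plate's neutral control wells and 100% = double that signal; a rise in the Bmi1 reporter signal indicates esBAF inhibition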
# DAX1 inh: inhibitors of DAX1 repression of SF-1 activated StAR promoter; HEK293T StAR-luciferase reporter, SF-1/DAX-1 repression relief; AID 652010; actives 1.1% (n = 370,000); inhibition, % at 6.8 µM;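 active means inhibition above the mean over all tested compounds plus 3 SD, cut at about 3.6% in these data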;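 further: 0% = DAX-1 cells with DMSO and 100% = cells lacking DAX-1 with DMSO; higher inhibition means more luminescence from relief of DAX-1 repression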
# LXR ag: LXR-beta agonism as hcDAF-12 counter-screen; shares compounds with hcDAF12 agonist; HEK293 Gal4-LXR tk-luc reporter, luminescence, 24 h; normalized: DMSO 0%, positive control 100%; activation, % at 6.8 µM; 3,400 tested, under 10 active;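 active means mean percent activation of the reporter above a cutoff set as the average over tested compounds plus their standard deviation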
# Target sequence (P55055 whole entry, looked up, the tested form may be a part): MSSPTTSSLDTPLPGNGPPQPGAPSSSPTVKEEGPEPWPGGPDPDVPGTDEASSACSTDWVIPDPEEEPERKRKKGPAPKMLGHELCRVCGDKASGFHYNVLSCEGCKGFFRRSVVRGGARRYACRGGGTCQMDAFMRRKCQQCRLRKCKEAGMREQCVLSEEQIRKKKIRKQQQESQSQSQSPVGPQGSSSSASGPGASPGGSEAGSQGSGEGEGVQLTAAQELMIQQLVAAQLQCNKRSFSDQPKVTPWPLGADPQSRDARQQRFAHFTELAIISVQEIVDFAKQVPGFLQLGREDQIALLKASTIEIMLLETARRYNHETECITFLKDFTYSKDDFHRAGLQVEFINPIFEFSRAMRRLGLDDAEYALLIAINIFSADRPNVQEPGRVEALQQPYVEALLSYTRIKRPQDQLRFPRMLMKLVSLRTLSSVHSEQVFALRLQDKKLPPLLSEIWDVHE
# hcDAF12 conf: confirmation of H. contortus DAF-12 agonists; shares compounds with hcDAF12 agonist; HEK293 hcDAF-12 lit1-tk-luc reporter, luminescence; % of Δ7-dafachronic acid response; activation, % at 6.8 µM; actives 61% (n = 3,400); AID 743032;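 active means mean activation across triplicate tests above the threshold derived from the earlier primary screen, cut at about 5.5% in these data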;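 further: 0% = DMSO only wells and 100% = 3 µM Δ7-dafachronic acid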
# * = called active by the depositor; ? = inconclusive; · = no result given. The list is not random: actives were taken first. Their share in the collection is about 4.2%.
SMILES,ssDAF-12 act,hcDAF12 agonist,hgDAF12 agonist,Wnt act,esBAF inh,DAX1 inh,LXR ag,hcDAF12 conf
CC12CCC(C(=O)NC(c3ccccc3)c3ccccc3)(OC1=O)C2(C)C (stereo unspecified),-2,-2,-1,·,-10,0,·,·
CN(C)CCNC(=O)c1cccc2nc3cccc(F)c3nc12,1.5*,18*,-1,28,·,-4,1,14*
O=C(NC(=S)Nc1nc2ccccc2s1)c1ccco1,2.2*,11*,13*,53*,·,2,1,12*
O=C(O)C(=O)/C(=C\c1cccc(Cl)c1)c1ccc2ccccc2n1,2.1*,14*,11*,40*,78*,3.8*,0,8.6*
CO[C@@H]1CN(C)C(=O)c2cc(NS(=O)(=O)CC(F)(F)F)ccc2OC[C@@H](C)N(Cc2nccs2)C[C@H]1C,·,·,·,·,-1,·,·,·
COc1ccc(NC(=O)N[C@@H]2CC[C@H](CC(=O)NC3CCC3)O[C@@H]2CO)cc1,·,·,·,·,5,·,·,·
COC(=O)c1cc(-c2ccc(C(C)(C)C)cc2)c(=O)n2c1CCC2,-1,7.1*,-1,·,·,1,0,1
C[C@@H]1/C=C/CC(=O)N[C@H](c2ccc3ccccc3c2)[C@H](C)/C=C/CC(=O)N[C@@H]1c1ccc2ccccc2c1,-1,8.7*,0,·,·,-1,0,2
COCC#Cc1cnc2c(c1)C(=O)N([C@H](C)CO)C[C@@H](C)[C@H](CN(C)C(=O)CN1CCOCC1)O2,·,·,·,·,-1,·,·,·
CCOc1ccc(NC(=S)NNc2ccnc3cc(Cl)ccc23)cc1,-2,7.9*,0,22,·,1,-1,-2
COc1ccccc1NC(=S)N/N=C/c1cccc(C)c1,-1,0,7,0,·,1,·,·
O=C(CCCCl)Oc1ccc2cc(-c3ccc4ccccc4n3)c(=O)oc2c1,0,8.4*,4,9,·,1,0,5
COc1ccc(-c2nc(NCCCN(C)C)c3ccccc3n2)cc1,0,10.0*,9,2,11,2,0,9.3*
CCOC(=O)N1CCC(NC(=O)c2cc3c(-c4ccc(Cl)cc4)nn(C)c3s2)CC1,0,7.8*,0,-6,0,1,0,0
CO[C@H]1CN(C)C(=O)c2ccc(NC(=O)NC(C)C)cc2OC[C@@H](C)N(C(=O)NC(C)C)C[C@H]1C,·,·,·,·,-4,·,·,·
Cc1ccc(Nc2nc(CSc3nnc(-c4ccccc4C)n3C)cs2)cc1,-1,6.8*,3,13,·,1,0,1
Cc1[nH]c2ccccc2c1/C=N/Nc1cccc(C(=O)O)c1,0.9*,11*,13*,11,·,1,1,13*
Cc1cc(C(=O)COC(=O)c2ccc(O)cc2)c(C)n1-c1ccccc1F,-2,0,0,-1,·,0,·,·
CC(C)c1ccc(NC(=O)c2sccc2-n2cccc2)cc1,0,11*,12*,16,·,1,0,8.9*
COc1cc(OC)cc(C(=O)NC2=NCCS2)c1,-1,-1,3,·,·,0,·,·
COc1ccc(S(=O)(=O)N(C)C[C@H]2Oc3ccc(NC(=O)CCC(F)(F)F)cc3CC(=O)N([C@@H](C)CO)C[C@@H]2C)cc1,·,·,·,·,-2,·,·,·
O=C(CSc1nnc(-c2cccnc2)n1Cc1ccco1)c1ccccc1,-1,6.6*,-2,·,·,1,0,2
COc1ccc(-n2c(SCC(=O)NCC3CCCO3)nc3c([nH]c4ccccc43)c2=O)cc1OC (stereo unspecified),0,8.1*,10*,2,6,-1,0,5
CNC(=O)C[C@@H]1CC[C@@H]2[C@@H](COc3ccc(NC(=O)Nc4ccc(F)c(F)c4)cc3C(=O)N2C)O1,·,·,·,·,-3,·,·,·
C[C@@H]1CCCCO[C@H](CN(C)Cc2ccc(Cl)c(Cl)c2)[C@H](C)CN([C@@H](C)CO)C(=O)c2cc(NS(=O)(=O)c3cn(C)cn3)ccc2O1,·,·,·,·,3,·,·,·
SMILES,ssDAF-12 act,hcDAF12 agonist,hgDAF12 agonist,Wnt act,esBAF inh,DAX1 inh,LXR ag,hcDAF12 conf
O=C(Nc1ccc2c(c1)OCCO2)c1cccc2nc3ccccc3nc12,-2,-2,3,·,-9,-1,·,·
Cc1cccc(-c2noc(-c3ccoc3C)n2)c1,0,0,5,?,·,1,·,·
O=C(C[C@@H]1CC[C@H](NC(=O)CCN2CCCCC2)[C@H](CO)O1)Nc1ccc(-c2ccccc2)cc1,·,·,·,·,1,·,·,·
CS(=O)(=O)Nc1ccc(C2=NN(S(C)(=O)=O)C(c3ccc4nccnc4c3)C2)cc1 (stereo unspecified),0,-1,2,-3,5,0,·,·
CCC1CCCCN1CCCNC(=O)c1ccc2c(c1)NC(=O)CN2C (stereo unspecified),-1,8.8*,0,-1,-1,-1,0,-1
Cc1ccc(-c2cc(C(=O)N3CCOCC3)c3ccccc3n2)cc1,-1,2,4,1,16,-1,·,·
Cc1ccc(S(=O)(=O)NCC[C@H]2CC[C@@H](NC(=O)c3cnccn3)[C@H](CO)O2)cc1,·,·,·,·,1,·,·,·
C[C@@H]1CCCCO[C@@H](CN(C)C(=O)Nc2ccc(C(F)(F)F)cc2)[C@@H](C)CN([C@H](C)CO)C(=O)c2cc(NC(=O)Nc3ccc(C(F)(F)F)cc3)ccc2O1,·,·,·,·,-10,·,·,·
O=C(COc1ccc2c(c1)OCO2)Nc1nccs1,1.1*,7.5*,11*,10,-46,2,1,6.0*
C[C@H]1CN([C@@H](C)CO)C(=O)c2cc(-c3ccc(C#N)cc3)cnc2O[C@@H]1CN(C)Cc1ccccn1,·,·,·,·,-2,·,·,·
Cn1nc(-c2ccc(Cl)cc2)c2cc(C(=O)NCCCN3CCCC3)sc21,0,9.5*,6,-3,-13,1,0,6.5*
Cc1c(Br)cccc1NC(=O)c1sccc1-n1cccc1,-1,-1,0,·,·,-1,·,·
O=C(CSc1nnc(Nc2ccccc2F)s1)c1cc2ccccc2o1,0,7.8*,2,1,·,0,0,3
O=C(C[C@H]1C[C@H]2c3cc(NC(=O)C4CCOCC4)ccc3O[C@H]2[C@@H](CO)O1)NCc1ccc(Oc2ccccc2)cc1,·,·,·,·,-8,·,·,·
C/C=C/c1ccc2c(c1)O[C@@H](CN(C)C(=O)C1CC1)[C@@H](C)CN([C@@H](C)CO)S2(=O)=O,·,·,·,·,12,·,·,·
CCOC(=O)C1CCCN(C(=O)CSc2nc(C)cc(C)n2)C1 (stereo unspecified),0,0,-2,0,-2,0,·,·
CO[C@H]1CN(C)C(=O)c2cc(NC(=O)C3CCC3)ccc2OC[C@@H](C)N(Cc2cccnc2)C[C@H]1C,·,·,·,·,2,·,·,·
O=C(N/N=C/c1ccccc1)C(O)c1ccccc1 (stereo unspecified),0,6.7*,0,-1,-8,0,0,5.6*

# Screening data: PubChem, several laboratories
